# An excerpt weighted towards active compounds, which were near 3.3% of everything screened.
# PfG6PD inh: PfG6PD enzyme inhibitors, primary screen, biochemical, fluorescence intensity, uHTS. glucose-6-phosphate dehydrogenase-6-phosphogluconolactonase (Plasmodium falciparum 3D7). PfGluPho enzyme, NADPH resazurin-diaphorase fluorescence. inhibition, % at 20 µM. 0.78% of 350,000 active;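 active = inhibition reaching at least a set limit at 20 µM in the primary screen, cut at about 59% in these data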;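 also: 0% = DMSO wells with substrate and 100% = DMSO wells lacking glucose-6-phosphate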
# PfM18AAP inh-1: PfM18AAP inhibitors, malaria aminopeptidase, primary screen, biochemical, QFRET, recombinant enzyme. M18 aspartyl aminopeptidase (Plasmodium falciparum 3D7). H-Glu-NHMec fluorogenic cleavage. inhibition, % at 7.35 µM. 1.2% of 290,000 active. AID 1822, 2009;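 active = inhibition above the campaign mean inhibition over all tested compounds plus 3 SD, cut at about 28% in these data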;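 also: 0% = plate median of test compound wells and 100% = 2 mM ZnCl2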
# MBD2 inh: inhibitors of MBD2 binding to methylated DNA, primary screen, biochemical, TR-FRET, DNA-binding domain, human. MBD2 binding to methylated oligonucleotide. inhibition, % at 4.4 µM. 0.31% of 370,000 active. AID 686964, 2013; in the data active = inhibition above about 13%
# UHRF1 binding: UHRF1 methylated DNA binding inhibitors, primary screen, counter-screen for MBD2 inhibitor project, biochemical, TR-FRET, human UHRF1, single concentration | inhibition, % at 4.4 µM | E3 ubiquitin-protein ligase UHRF1 (Homo sapiens), Q96T88 | UHRF1 binding to methylated oligo | AID 687016, 2013 | 0.75% of 370,000 active; in the data active = inhibition above about 21%;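 also: UHRF1 SRA domain binding a hemimethylated CpG hairpin DNA probe; 0% = median of test compound wells and 100% = reference inhibitor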
# Target sequence (Q96T88 whole entry, looked up, the tested form may be a part): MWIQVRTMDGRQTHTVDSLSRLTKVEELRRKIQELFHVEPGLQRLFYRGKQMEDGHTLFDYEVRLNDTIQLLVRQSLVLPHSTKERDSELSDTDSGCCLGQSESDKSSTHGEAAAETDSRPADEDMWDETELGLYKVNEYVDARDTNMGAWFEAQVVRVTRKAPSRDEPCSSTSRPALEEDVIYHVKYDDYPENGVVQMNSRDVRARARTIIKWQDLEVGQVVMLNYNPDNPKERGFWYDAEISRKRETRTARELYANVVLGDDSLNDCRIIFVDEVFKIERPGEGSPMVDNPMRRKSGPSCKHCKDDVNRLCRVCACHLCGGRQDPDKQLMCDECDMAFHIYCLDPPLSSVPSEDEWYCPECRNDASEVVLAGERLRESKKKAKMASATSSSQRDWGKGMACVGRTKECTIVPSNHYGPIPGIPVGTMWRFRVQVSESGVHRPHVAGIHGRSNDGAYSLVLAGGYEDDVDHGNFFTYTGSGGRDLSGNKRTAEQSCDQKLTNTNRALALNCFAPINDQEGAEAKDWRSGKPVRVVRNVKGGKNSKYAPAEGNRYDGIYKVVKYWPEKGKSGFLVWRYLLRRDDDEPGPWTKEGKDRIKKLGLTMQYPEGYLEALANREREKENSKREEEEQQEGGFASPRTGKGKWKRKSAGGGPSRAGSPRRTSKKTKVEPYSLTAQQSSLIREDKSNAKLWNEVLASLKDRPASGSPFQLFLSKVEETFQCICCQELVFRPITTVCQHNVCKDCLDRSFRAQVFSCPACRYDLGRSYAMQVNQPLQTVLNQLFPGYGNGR
# PRMT1 FP inh: PRMT1 methyltransferase inhibitors, primary screen, biochemical, fluorescence polarization; AID 652257, 2013; 1.3% of 370,000 active; inhibition, % at 2.79 µM; Protein arginine N-methyltransferase 1 (Homo sapiens), Q99873; recombinant PRMT1, activity-based probe fluorescence polarization;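 active = inhibition above about 21% made by adding two undisclosed values, limit read from the data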
# PfM18AAP inh-2: PfM18AAP inhibitors, malaria aminopeptidase, confirmation, biochemical, QFRET, recombinant enzyme, triplicate; shares compounds with PfM18AAP inh-1; H-Glu-NHMec fluorogenic cleavage; inhibition, % at 7.35 µM; 28% of 2,400 active;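 active = mean inhibition over replicate wells above the hit cutoff set for the earlier primary screen, cut at about 29% in these data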;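 also: 0% = median of test compound wells and 100% = 2 mM ZnCl2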
# CTSL1 confirm: cathepsin L1 inhibitors, retest, confirmation, counter-screen for PFM18AAP inhibitor project, biochemical, QFRET, triplicate. shares compounds with PfM18AAP inh-1. purified cathepsin L1, Z-Leu-Arg-MCA fluorescence. inhibition, % at 5.96 µM. 2,400 tested, under 10 active. AID 2178, 2009;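 active = average inhibition across replicates above the hit cutoff set in the earlier primary screen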;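 also: 0% = median of test compound wells and 100% = Z-Phe-Ala-diazomethylketone 1 µM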
# * hit, by the source's call; x = no result given.
SMILES,PfG6PD inh,PfM18AAP inh-1,MBD2 inh,UHRF1 binding,PRMT1 FP inh,PfM18AAP inh-2,CTSL1 confirm
CC1(C)OC2C(CO)OC(n3cnc4c(=S)nc[nH]c43)C2O1 (stereo not drawn),50,32*,-2,2,4,-30,-5
O=C(N/N=C1\CCCc2ccccc21)c1ccccc1Cl,-3,-8,1,3,-1,x,x
O=C(Nc1nc(-c2ccc(Cl)s2)cs1)c1ccccc1,19,1,0,-2,-1,x,x
CSCCC(NC(=O)COc1ccccc1)C(=O)N1CC(C)CC(C)C1 (stereo not drawn),5,x,-5,-1,-3,x,x
N#C/C(=C\c1ccccc1)C(=O)Nc1nncs1,-13,35*,2,2,9,37*,-2
CCCCCn1cnc2c(=S)nc(N)[nH]c21,43,41*,1,-2,8,-19,5
CN(C)c1ccc(/C=N/NC(=S)NCc2ccco2)cc1,0,16,0,4,3,x,x
Cc1ccc(C(=O)Nn2cnnc2)cc1S(=O)(=O)N1CCOCC1,0,51*,-2,0,-2,44*,-4
CN(C)C(=S)Nc1nc2ccccc2s1,50,46*,-2,-2,5,-15,5
O=C1CSC(=S)N1c1ccccc1,14,x,-2,-2,18,x,x
N=c1c(C(=O)NCc2ccco2)cc2c(=O)n3ccccc3nc2n1C1CCCC1,10,36*,-2,-7,4,-31,0
CC(C(=O)Nc1cccnc1)n1cc([N+](=O)[O-])cn1 (stereo not drawn),4,3,1,-1,-4,x,x
Cc1cc(C(=O)CSc2ncn[nH]2)c(C)n1-c1cccc(S(=O)(=O)N2CCOCC2)c1,7,46*,3,0,1,24,5
Cc1cccc2sc(NNC(=O)c3cc(=O)c4ccccc4o3)nc12,25,44*,2,4,14,-1,-4
Cn1nnnc1Sc1ncnc2scc(-c3cnc(N)nc3)c12,x,x,-1,-1,-2,x,x
NNc1nc2cc3c(cc2s1)OCCO3,38,52*,-2,-3,7,9,-5
NS(=O)(=O)c1ccc(NC(=S)NCc2ccc(Cl)cc2)cc1,56,35*,3,-2,4,11,2
Cc1nn(-c2ccc(F)cc2)c2nc(N)c(C#N)c(-c3ccc(O)c(O)c3)c12,2,69*,-6,-2,-2,48*,-1
CC(=O)N[C@@H]1C[C@@H]2O[C@@H](CO)CC[C@@H]2O[C@@H]1CCc1ccc(C#CC2(O)CCCC2)cc1,x,x,-5,-1,-7,x,x
COC(=O)[C@]12C[C@H](CC(=O)NCc3cccc4ccccc34)C(=O)N(Cc3ccc4c(c3)OCO4)C1=C[C@H](C(C)(C)C)O[C@@H]2C,x,x,4,1,-1,x,x
CC(C)C[C@@H]1COc2cc(NCCCN3CCOCC3)ccc2S(=O)(=O)N1,x,x,8,19,3,x,x
O=C1SC(SCc2ccccc2)=N/C1=C\c1ccc(C(=O)O)cc1,-13,4,4,7,12,x,x
Cc1nnc(N/N=C/c2cccc(OCc3ccc(Cl)c(Cl)c3)c2)n1N,56,49*,4,6,6,-37,4
O=C(CCc1ccccc1)OCC(=O)c1ccc([N+](=O)[O-])cc1,41,46*,-5,-4,6,-25,-5
Nc1ncn(C(=O)c2ccco2)n1,-13,45*,-2,-2,-3,51*,1
C=CCN(CC#Cc1ccccc1)CC=C,x,x,-3,1,-7,x,x
